# Target: HLA-C*04:01
# Test: thermal melting temperature (Tm) of peptide-HLA complex; higher = more thermostable pHLA complex
# Conditions: C1R-A*02:01
# Description: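 Endogenous HLA-C*04:01 ligands were detected in the thermostability assays of both the C1R-A*02:01 and C1R-B*07:02 lines. Lysates were heated 10 min at 37-73 °C and pHLA immunoprecipitated with W6/32. Peptides were quantified by DIA-MS and Tm was taken from a logistic sigmoid fit.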
row,Sequence,thermal melting temperature [°C]
1,VFDVLDGEEM,53.4
2,MFDKDVVML,48.9
3,VFDEAIRAV,61.2
4,FYDLYGGEKF,48.8
5,VLDDKLVFV,61.8
6,SFDPSRTF,53.7
7,SFDDTNEKF,49.8
8,SFDSALQSV,56.4
9,FFDEVVKQM,58.8
10,SFDLLPREF,54.7
11,VFDEAVRV,52.4
12,VTDPRVVDL,53.8
13,TFDVAPSRLDF,60.1
14,IWDETPLYF,50.8
15,VFDPVTKL,48.3
16,NPDDVFREF,61.2
17,VFPKEPVEL,52.4
18,FYDERIVVV,63.9
19,QFDNYGEEF,50.8
20,TYEGKPIFL,52.9
21,SYDPTIENTF,54.9
22,FWDPSVNLF,53.7
23,TFDPMTRQI,54.1
24,KFDPVGEIL,55.9

row,Sequence,thermal melting temperature [°C]
1,AWDKEPVLV,57.8
2,HYDEQQNFF,53.5
3,FWDDAVKEV,46.6
4,LWDSAVSHF,55.1
5,LFDDIDHNM,52.6
6,HYDPATEEF,60.2
7,SFDTGFTSF,48.1
8,IFSEKPVFV,60
9,AHDVDPIEL,45.7
10,LFDLGGQYL,48.8
11,TYDLQESNV,57.5
12,LFHPSNVEM,46
13,FYDVQFKEL,53.1
14,YFDPANGKF,57.6
15,IYDPNLAFL,58.9
16,AWDIAIATM,50.9
17,IYDVQHANL,50.7
18,AWEERETIL,57.8
19,FFEVSPVSF,49.9
20,TFDSTIHF,55.9
21,VWDLFPEADKV,54.5
22,VIDEPVRL,50
23,HFDPEVYL,54.6

# Same assay, conditions: C1R-B*07:02
row,Sequence,thermal melting temperature [°C]
1,VFDVLDGEEM,60.9
2,MFDKDVVML,54.6
3,VFDEAIRAV,61.5
4,FYDLYGGEKF,48.5
5,VLDDKLVFV,48.9
6,SFDPSRTF,52.8
7,SFDDTNEKF,48.2
8,SFDSALQSV,60.7
9,FFDEVVKQM,60.5
10,SFDLLPREF,55.9
11,VFDEAVRV,50.6
12,VTDPRVVDL,52.7
13,TFDVAPSRLDF,62.2
14,IWDETPLYF,51.8
15,VFDPVTKL,48.6
16,NPDDVFREF,62.7
17,VFPKEPVEL,52.2
18,FYDERIVVV,62.3
19,QFDNYGEEF,55.5
20,TYEGKPIFL,51.5
21,SYDPTIENTF,58.1
22,FWDPSVNLF,52.4
23,TFDPMTRQI,57
24,KFDPVGEIL,54.9

row,Sequence,thermal melting temperature [°C]
1,AWDKEPVLV,57.6
2,HYDEQQNFF,53.3
3,FWDDAVKEV,48.3
4,LWDSAVSHF,55.6
5,LFDDIDHNM,53.7
6,HYDPATEEF,58.2
7,SFDTGFTSF,46.1
8,IFSEKPVFV,57
9,AHDVDPIEL,46.9
10,LFDLGGQYL,44.5
11,TYDLQESNV,55.5
12,LFHPSNVEM,46.4
13,FYDVQFKEL,52.5
14,YFDPANGKF,57.5
15,IYDPNLAFL,56
16,AWDIAIATM,49.6
17,IYDVQHANL,53
18,AWEERETIL,56.3
19,FFEVSPVSF,46.6
20,TFDSTIHF,58
21,VWDLFPEADKV,52.4
22,VIDEPVRL,50.3
23,HFDPEVYL,53.2

# Source: the supplement of paper PMC7726561
